The values that follow come from PubChem BioAssay.

A short description of test [1]: sensitizers of A549 cells to miR-34 induction, primary screen, imaging, A549 dox-inducible miR-34, nuclei and caspase counts (AID 1347080;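 active = compounds whose cell count with miR-34 switched on is under 0.7 times the count with it off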; also: test concentration not given here). Particulars: A549 miR-34 inducible, Hoechst nuclei count, 48 h.
Test [2] can be described thus: viability rescue of complex I mutant cybrids, primary screen, cell-based, galactose medium, ATP luminescence (AID 1645843).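 Also: positive z means more ATP and so rescue of galactose-driven cybrid death.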 The following applies: complex I mutant cybrid cells, 72 h, stronger effect = higher value.
Setting [3] is: stronger effect = lower value, cell number ratio, induced over uninduced.
[4] abbreviates: measured here: relative caspase fold change +Dox/-Dox.
Where [5] appears, read: measured here: total cells with miR-34 induction, stronger effect = lower value.
Setting [6] is: measured here: total cells without miR-34 induction.

Activity calls are given as the source filed them.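 The calls were made as follows, unless noted: active = z-score of at least 1.8 in each of two replicates, scored against plate mean and spread of sample wells; inactive = the rest.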

Regarding `C[C@]12C=CC(=O)C=C1CCC1C2C(O)C[C@@]2(C)C1CC[C@]2(O)C(=O)COC(=O)CCC(=O)O` (stereo not given in full), the fold change in test [1] (setting [3]) was 0.962 (inactive); in test [1] (setting [4]), 2.02. Also, the cell count in test [1] (setting [5]) came to 7550; in test [1] (setting [6]), 7850. For the same compound, the z-score in test [2] is 1.77 (inactive).

`Cc1ccsc1C(=CCCN1CCCC(C(=O)O)C1)c1sccc1C` (stereo not given): the fold change in test [1] (setting [3]) is 0.928 (inactive); in test [1] (setting [4]), 1.05. The cell count in test [1] (setting [5]) worked out at 8550; in test [1] (setting [6]) it was 9210. Further, the z-score in test [2] was 1.02 (inactive).

Consider `CC=CC(=O)N(CC)c1ccccc1C`, for which the fold change in test [1] (setting [3]) is 0.962 (inactive); in test [1] (setting [4]) it was 1.8. Besides, the cell count amounted to 9730 in test [1] (setting [5]) and 10100 in test [1] (setting [6]). For the same compound, in test [2], the z-score is 0.595 (inactive).

As to `CC(CCC(=O)O)C1CCC2C3C(=O)CC4CC(=O)CC[C@]4(C)C3CC(=O)[C@]12C` (stereo not given in full), the results for the fold change in test [1] (setting [3]) and in test [1] (setting [4]) were 0.951 (inactive) and 0.625, respectively. The cell count in test [1] (setting [5]) stood at 9350; in test [1] (setting [6]), 9830. Also, the z-score in test [2] is 0.29 (inactive).

As for `O=C1NC(C(=O)O)CS1` (stereo not given), the figures for the fold change in test [1] (setting [3]) and in test [1] (setting [4]) were 0.93 (inactive) and 1.73, respectively. Besides, the cell count in test [1] (setting [5]) was 9590; in test [1] (setting [6]), 10300. Further, the z-score in test [2] is 1.05 (inactive).

As for `[Cl-].[Cl][Pt].[NH2-].[NH2-].c1ccncc1`, the fold change was 0.987 (inactive) in test [1] (setting [3]) and 0.925 in test [1] (setting [4]). Also, the cell count in test [1] (setting [5]) stood at 9550; in test [1] (setting [6]) it was 9680. The z-score in test [2] was -1 (inactive).

With `COC1C=CO[C@@]2(C)Oc3c(C)c(O)c4c(O)c(c5c(nc6cc(C)ccn65)c4c3C2=O)NC(=O)C(C)=CC=CC(C)C(O)C(C)C(O)C(C)C(OC(C)=O)C1C` (stereo not given in full), the fold change in test [1] (setting [3]) is 0.986 (inactive); in test [1] (setting [4]), 1.96. Further, the cell count is 9910 in test [1] (setting [5]) and 10000 in test [1] (setting [6]). The z-score in test [2] is 1.96 (active).

For the compound `CC(=O)O[C@]1(C(C)=O)CCC2C3C=C(C)C4=CC(=O)CC[C@]4(C)C3CC[C@@]21C` (stereo not given in full), the fold change is 0.943 (inactive) in test [1] (setting [3]) and 1.2 in test [1] (setting [4]). Also, the cell count in test [1] (setting [5]) was 6760; in test [1] (setting [6]), 7170. Also, the z-score in test [2] is -0.29 (inactive).

Consider `CC(C)(C)NC(=O)C1CCC2C3CCC4NC(=O)C=C[C@]4(C)C3CC[C@]12C` (stereo not given in full), for which the fold change was 0.939 (inactive) in test [1] (setting [3]) and 1.36 in test [1] (setting [4]). For the same compound, the cell count stood at 8850 in test [1] (setting [5]) and 9430 in test [1] (setting [6]). Further, in test [2], the z-score is 0.345 (inactive).

In the case of `NC(C(=O)NC1C(=O)N2C(C(=O)O)=C(CSc3cn[nH]n3)CSC12)c1ccc(O)cc1` (stereo not given) (tested in a mixture with another compound), the fold change in test [1] (setting [3]) is 0.899 (inactive); in test [1] (setting [4]) it was 1.68. Besides, the cell count was determined as 9710 in test [1] (setting [5]) and 10800 in test [1] (setting [6]). For the same compound, the z-score in test [2] is 0.555 (inactive).

Regarding `CCC(C)C(=O)OC1CC(O)C=C2C=CC(C)C(CCC(O)CC(O)CC(=O)O)C21` (stereo not given), the fold change was 0.961 (inactive) in test [1] (setting [3]) and 1.91 in test [1] (setting [4]). Moreover, the values for the cell count in test [1] (setting [5]) and in test [1] (setting [6]) were 10300 and 10800, respectively. For the same compound, the z-score in test [2] was 0.5 (inactive).

Turning to `CC(C)CC(NC(=O)C(O)C(N)Cc1ccccc1)C(=O)O` (stereo not given), the figures for the fold change in test [1] (setting [3]) and in test [1] (setting [4]) were 0.913 (inactive) and 1.61, respectively. Besides, the cell count amounted to 8460 in test [1] (setting [5]) and 9270 in test [1] (setting [6]). In test [2], the z-score is 0.29 (inactive).

In the case of `CC1COc2c(C3(N)CC3)c(F)cc3c(=O)c(C(=O)O)cn1c23` (stereo not given), the fold change was 0.951 (inactive) in test [1] (setting [3]) and 1.6 in test [1] (setting [4]). Further, the cell count in test [1] (setting [5]) was 9830; in test [1] (setting [6]), 10300. For the same compound, the z-score in test [2] is 0.395 (inactive).

Turning to `COc1cc(CC(CO)C(CO)Cc2ccc(O)c(OC)c2)ccc1O` (stereo not given), the figures for the fold change in test [1] (setting [3]) and in test [1] (setting [4]) were 1.4 (inactive) and 0.831, respectively. The figures for the cell count in test [1] (setting [5]) and in test [1] (setting [6]) were 8290 and 5940, respectively. Besides, the z-score in test [2] was 0.405 (inactive).

Turning to `CC(=O)C1CCC2C3CCC4=CC(=O)CC[C@]4(C)C3CC[C@]12C` (stereo not given in full), the fold change in test [1] (setting [3]) was 0.861 (inactive); in test [1] (setting [4]) it was 1.42. For the same compound, the cell count is 7200 in test [1] (setting [5]) and 8360 in test [1] (setting [6]). In addition, the z-score in test [2] is -0.365 (inactive).

Take `CC1CCC2C(C)C(OC(=O)CCC(=O)O)OC3O[C@@]4(C)CCC1[C@]32OO4` (stereo not given in full): the values for the fold change in test [1] (setting [3]) and in test [1] (setting [4]) were 0.992 (inactive) and 1.91, respectively. Also, the cell count in test [1] (setting [5]) was found to be 6760; in test [1] (setting [6]) it was 6810. Moreover, the z-score in test [2] was -1.79 (inactive).

With `CC(C)OC(=O)CCCC=CCC1C(O)CC(O)C1CCC(O)CCc1ccccc1` (stereo not given), the fold change in test [1] (setting [3]) is 1 (inactive); in test [1] (setting [4]), 2.41. Also, the cell count in test [1] (setting [5]) and in test [1] (setting [6]) was 9620 in each case. In test [2], the z-score was -1.17 (inactive).

`CN1CCc2cc(Cl)c(O)cc2C(c2ccccc2)C1` (stereo not given): the fold change in test [1] (setting [3]) is 0.944 (inactive); in test [1] (setting [4]), 0.98. For the same compound, the cell count in test [1] (setting [5]) amounted to 8780; in test [1] (setting [6]), 9300. Moreover, the z-score in test [2] is 0.39 (inactive).

Consider `COCc1c(C(C)C)nc(C(C)C)c(C=CC(O)CC(O)CC(=O)O)c1-c1ccc(F)cc1` (stereo not given), for which the fold change in test [1] (setting [3]) was 1.06 (inactive); in test [1] (setting [4]), 2.76. Moreover, the cell count in test [1] (setting [5]) turned out to be 1210; in test [1] (setting [6]), 1140. In addition, the z-score in test [2] is -1.86 (inactive).

As for `CC=C1C2C=C(C)C[C@]1(N)c1ccc(=O)[nH]c1C2`, the fold change in test [1] (setting [3]) is 0.883 (inactive); in test [1] (setting [4]) it was 1.22. For the same compound, the figures for the cell count in test [1] (setting [5]) and in test [1] (setting [6]) were 10100 and 11400, respectively. Moreover, the z-score in test [2] is 0.9 (inactive).

For the compound `O=C1c2cccc3c2C(CCC3)CN1C1CN2CCC1CC2` (stereo not given), the fold change was 1.56 (inactive) in test [1] (setting [3]) and 0.609 in test [1] (setting [4]). In addition, the values for the cell count in test [1] (setting [5]) and in test [1] (setting [6]) were 5340 and 3420, respectively. Further, the z-score in test [2] was -0.005 (inactive).

On to `COCC1=C(C(=O)OC(C)OC(=O)OC(C)C)N2C(=O)C(NC(=O)C(=NOC)c3csc(N)n3)C2SC1` (stereo not given), for which the fold change is 0.946 (inactive) in test [1] (setting [3]) and 1.68 in test [1] (setting [4]). Besides, the cell count in test [1] (setting [5]) was found to be 9860; in test [1] (setting [6]), 10400. Also, the z-score in test [2] was 0.625 (inactive).

Take `CN1CC(=O)N/C1=N\C(=O)Nc1cccc(Cl)c1`: the fold change in test [1] (setting [3]) was 1.1 (inactive); in test [1] (setting [4]) it was 0.699. Further, the cell count in test [1] (setting [5]) turned out to be 10900; in test [1] (setting [6]) it was 9930. In test [2], the z-score was 0.545 (inactive).

Turning to `CN(C)C1C(=O)C(C(=O)NCN2CCCC2)=C(O)[C@@]2(O)C(=O)C3=C(O)c4c(O)cccc4[C@@](C)(O)C3CC12` (stereo not given in full), the results for the fold change in test [1] (setting [3]) and in test [1] (setting [4]) were 0.983 (inactive) and 1.25, respectively. Moreover, the values for the cell count in test [1] (setting [5]) and in test [1] (setting [6]) were 8500 and 8650, respectively. Besides, the z-score in test [2] was 0.465 (inactive).
